The values that follow come from PubChem BioAssay (NCATS).

Inconclusive results are not listed. Calls of active or inactive are those of the source. Unless noted, calls follow the shape of the dose curve; as a rule, active = well fitted curve in the direction sought with a large enough effect; inconclusive = small, poorly fitted or top-dose-only effect, or another doubt; inactive = no such curve, though single readings can be large; an effect the other way counts as inactive or inconclusive.

For assay [1], the target named is Lysosomal acid glucosylceramidase (Homo sapiens) (UniProt P04062). Description: Glucocerebrosidase-p2 (AID 348; in the data active = potency below about 10 µM; also: potency is read from the fitted curve at half-maximal effect). The note with it: purified GBA, blue fluorogenic substrate, 40 min. In outline:
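Compounds titrated from 0.6 nM upwards against 0.2 nM enzyme in pH 5.9 citric acid/KH2PO4, taurocholate, tween-20; blue fluorogenic substrate 80 uM, 40 min room temperature, stopped and read Ex 365/Em 440 for AC50.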

Assay [2] can be described thus: AP1 Signaling Pathway (AID 357; active = well fitted curve in either direction with a large enough effect, not every such curve was filed as active; also: % is scaled to controls: 0 for no effect and ±100 for the full control effect). The note with it: ME-180 AP-1-bla reporter, EGF-induced, beta-lactamase ratio, 5 h; at 7.69 µM (top of the series) unless noted. The gist of the method:
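ME-180 cells with beta-lactamase reporter under AP-1 response element, stimulated with EC50 EGF; compounds tested in titration series, 5 h at 37 °C. CCF4 substrate added 2.5 h at room temperature; 460/530 nm emission ratio gave %activity and AC50.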

Assay [3] is described as follows: NFAT Signaling Pathway (AID 444; active = well fitted curve in either direction with a large enough effect, not every such curve was filed as active;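 also: carbachol stimulus at about its EC50 of 1 µM final; % is scaled to controls: 0 for no effect and ±100 for the full control effect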). The note with it: Jurkat NFAT-bla M1, carbachol, beta-lactamase ratio, 5 h; at 7.69 µM (top of the series) unless noted. The gist of the method: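 Jurkat cells carrying an NFAT-driven β-lactamase reporter and co-transfected muscarinic M1 receptor were treated with compound plus carbachol (1 uM final, an EC50 level) for 5 h at 37 °C. CCF4 loading followed for 1 h at RT; 460/530 nm ratio gave %activity.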

The target of assay [4] is Glucocorticoid receptor (Homo sapiens) (UniProt P04150). Description: GR-GFP Redistribution (AID 450;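 active = compounds whose dose series gives a full or clear partial fitted curve of increased nuclear translocation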; also: potency is read from the fitted curve at half-maximal effect). The note with it: U2OS GR-GFP nuclear translocation, laser cytometry, 2 h.
Sequence of Glucocorticoid receptor (Homo sapiens) (P04150 whole entry, looked up, the tested form may be a part): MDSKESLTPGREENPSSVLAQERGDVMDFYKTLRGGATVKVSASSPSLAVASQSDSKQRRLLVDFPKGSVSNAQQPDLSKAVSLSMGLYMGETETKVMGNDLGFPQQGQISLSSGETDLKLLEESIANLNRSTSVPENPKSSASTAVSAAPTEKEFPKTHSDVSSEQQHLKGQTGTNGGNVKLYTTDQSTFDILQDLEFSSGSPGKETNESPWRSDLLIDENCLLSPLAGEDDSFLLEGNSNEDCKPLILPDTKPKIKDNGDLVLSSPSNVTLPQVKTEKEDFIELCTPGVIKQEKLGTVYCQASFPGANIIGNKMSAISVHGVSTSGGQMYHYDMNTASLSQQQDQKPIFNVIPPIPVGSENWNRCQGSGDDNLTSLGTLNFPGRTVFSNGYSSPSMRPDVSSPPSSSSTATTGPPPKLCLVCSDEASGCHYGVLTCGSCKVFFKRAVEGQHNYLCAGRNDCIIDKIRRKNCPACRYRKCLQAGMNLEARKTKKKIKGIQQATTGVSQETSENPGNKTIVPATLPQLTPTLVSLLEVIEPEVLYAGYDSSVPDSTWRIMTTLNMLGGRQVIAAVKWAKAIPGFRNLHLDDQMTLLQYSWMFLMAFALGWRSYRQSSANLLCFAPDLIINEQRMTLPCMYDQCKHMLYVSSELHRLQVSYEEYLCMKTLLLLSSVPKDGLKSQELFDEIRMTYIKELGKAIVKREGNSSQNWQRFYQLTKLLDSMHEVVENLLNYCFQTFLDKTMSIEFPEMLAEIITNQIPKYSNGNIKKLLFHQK
Assay [5] has the same target. As to the kind of experiment: GR-EFC Redistribution (AID 451; calls by dose curve; also: potency is read from the fitted curve at half-maximal effect). The note with it: CHO-K1 GR-EFC translocation, beta-gal luminescence, 2 h. In outline: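 CHO-K1 cells stably expressing nuclear-localized β-gal enzyme acceptor and GR fused C-terminally to the enzyme donor fragment; ligand-driven nuclear translocation restores β-gal by complementation. Compounds titrated up to 46 uM final, 2 h at 37 °C; luminescence read.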

The target in assay [6] is Mitogen-activated protein kinase 10 (Mus musculus) (UniProt Q61831). As to the kind of experiment: JNK3 AlphaScreen Assay (AID 530; active = well fitted curve in either direction with a large enough effect, not every such curve was filed as active;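 also: kinase came from lysate of stimulated human HepG2 cells; signal reports phosphorylation of biotinylated GST-cJun 1-79 at Ser73 with 10 µM ATP; % is scaled to controls: 0 for no effect and ±100 for the full control effect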). The note with it: JNK3 lysate, c-Jun phosphorylation; series mostly up to 57.1 µM. The gist of the method: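 Inhibitors reduce antibody binding to phosphorylated biotin-cJun, lowering AlphaScreen luminescence. Lysates from HepG2 cells pre-activated by IL-1beta plus TNF-alpha supplied JNK3; compounds were titrated.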
Background: Alpha assays give light when donor and acceptor beads are brought close together.

Assay [7] has as its target 3',5'-cyclic-AMP phosphodiesterase 4B (Homo sapiens) (UniProt Q07343). Description: qHTS Assay for Inhibitors of PDE-IV (AID 607; active = well fitted activation curve with a large enough effect in the main read-out, with a control signal flat, not every such curve was filed as active; also: % of control where 0% means no effect). The note with it: HEK293 ACTOne CNG channel cells, membrane potential fluorescence; series mostly up to 22.9 µM. The gist of the method: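 Cell-based read-out of cAMP via a modified cyclic nucleotide-gated channel and membrane potential dye (535/590 nm) in HEK293 cells expressing PDE4 endogenously. Compounds tested up to 22.9 uM final; 100 uM RO 20-1724 reference.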
(Quantitative high-throughput screening tests each substance at several concentrations.)

Assay [8] can be described thus: qHTS Assay for Identification of Small Molecule Agonists for Hypoxia Response Element Signaling Pathway (AID 914; active = well fitted activation curve with a large enough effect in the signal ratio, with a control signal flat, not every such curve was filed as active; the % refers to the signal ratio; also: potency is read from the fitted curve at half-maximal effect; as to activation: % of control where 0% means no effect). The note with it: ME-180 HRE-bla reporter, beta-lactamase ratio, CoCl2, 17 h; activation: stronger effect = higher value. In outline:
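Read-out: CCF4 FRET ratio of 460nm to 530nm emission (excitation 405nm) after 2.5 hours at room temperature, taken from HRE-bla ME-180 cells that had been exposed to compound and EC50 CoCl2 for 17 hours.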

Assay [9] can be described thus: qHTS Assay for Lipid Storage Modulators (AID 1519; calls by dose curve). The note with it: Drosophila S3 cells, BODIPY lipid droplet/cell ratio, laser cytometry, cells loaded with oleic acid; for activity change, negative = inhibition: at 57.5 µM (top of the series). The gist of the method:
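Cells seeded at 5,000 per well were treated with compounds over a concentration series and loaded with oleic acid (400 uM, as added). Lipid droplet fluorescence (488 nm excitation, 500-530 nm channel) was read by laser-scanning cytometry and normalized to 20 uM Triacsin C.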

Assay [10] deals with Dual specificity protein kinase CLK4 (Homo sapiens) (UniProt Q9HAZ1). Description: qHTS Assay for Inhibitors of CDC-like Kinase 4 (Kinase-Glo Assay) (AID 1770). Also: nearly all actives have a fitted effect of over 65% in size. Also: potency is read from the fitted curve at half-maximal effect. The note with it: recombinant Clk4, Kinase-Glo ATP depletion luminescence; series mostly up to 66.7 µM. The gist of the method:
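Clk4 25 nM, RS peptide 100 uM, ATP 1 uM, pH 7.5 Tris, 10 mM MgCl2, 2.5 mM DTT; 4.5 h RT; ATP depletion read by Kinase-Glo luminescence.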

The target is the same in assay [11]. As to the kind of experiment: qHTS Assay for Inhibitors of CDC-like Kinase 4 (ADP-Glo Assay) (AID 1771). Also: nearly all actives have a fitted effect of over 70% in size. Also: potency is read from the fitted curve at half-maximal effect. The note with it: recombinant CLK4, ADP-Glo luminescence; series mostly up to 80 µM. The gist of the method: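 Luminescence from ADP-Glo reports ADP produced by 25 nM Clk4 acting on 100 uM RS repeat peptide with 1 uM ATP over 1 hr at room temperature; residual ATP is depleted before ADP is converted to ATP for detection.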

Assay [12] has the same target. As to the kind of experiment: qHTS Assay for Inhibitors of CDC-like Kinase 4 (ADP-FP Assay) (AID 1795). Also: nearly all actives have a fitted effect of over 60% in size. Also: potency is read from the fitted curve at half-maximal effect. The note with it: Transcreener ADP fluorescence polarization; series mostly up to 50 µM. In outline:
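Kinase activity was followed as ADP output, converted from fluorescence polarization with a calibration curve. Reactions ran one hour at low ATP (1 uM) with RS peptide substrate.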

The target of assay [13] is Ubiquitin carboxyl-terminal hydrolase 1 (Homo sapiens) (UniProt O94782). Description: Inhibitors of USP1/UAF1: Pilot qHTS (AID 504865).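 Also: rhodamine fluorescence freed from ubiquitin-rhodamine substrate followed over time; top concentration of the series differs between compounds; % is scaled to controls: 0 for no effect and ±100 for the full control effect; nearly all actives have a fitted effect of over 35% in size.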 The note with it: purified USP1/UAF1, Ub-rhodamine cleavage fluorescence; series mostly up to 54.9 µM. The gist of the method:
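Enzyme-free wells gave the negative control, while test wells held 1nM USP1/UAF1 preincubated with compound for 15 min at room temperature. Ub-Rho at 150nM final started the reaction, and fluorescence at 480/540 nm was recorded kinetically.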

Assay [14] can be described thus: Primary qHTS for small molecule stabilizers of the endoplasmic reticulum resident proteome: Secreted ER Calcium Modulated Protein (SERCaMP) assay (AID 1508630). Also: % is scaled to controls: 0 for no effect and ±100 for the full control effect. The note with it: SH-SY5Y GLuc-SERCaMP (Gaussia luciferase released on ER calcium loss) secretion, thapsigargin, luminescence; series mostly up to 38.4 µM. The gist of the method: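 GLuc-SERCaMP-expressing SH-SY5Y cells, pretreated 16 h with compound, are challenged with thapsigargin to empty ER calcium stores; after 4 h, coelenterazine is added directly to the medium and luminescence is imaged.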

Assay [15] has as its target Cytochrome P450 1A2 (Homo sapiens) (UniProt P05177). Description: p450-cyp1a2 (AID 410; calls by dose curve; also: potency is read from the fitted curve at half-maximal effect). The note with it: recombinant CYP1A2, luciferin-ME demethylation, luminescence; series mostly up to 57 µM. The gist of the method: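 Luminescent readout of luciferin formed from Luciferin-ME by human CYP1A2; data normalized against complete inhibition by 57 uM furafylline. Enzyme 20nM, substrate 100uM at Km, 100mM KPO4 buffer, 60 min reaction at room temperature.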

Assay [16] in a line: Stat Signaling Pathway (AID 446; active = well fitted curve in either direction with a large enough effect, not every such curve was filed as active). The note with it: ME-180 SIE beta-lactamase reporter, IL-6 stimulated, 5 h; at 7.69 µM (top of the series) unless noted. In outline: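 Reporter line: ME-180 cervical carcinoma, SIE-beta-lactamase. Treatment: compound with 40 pM IL-6, 5 hrs, 37 C, in low-serum OPTI-MEM with 10 mM HEPES pH 7.3. Detection: 460/530 nm fluorescence.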
Assay [17] has as its target Cytochrome P450 3A4 (Homo sapiens) (UniProt P08684). Description: qHTS Assay for Activators of Cytochrome P450 3A4 (AID 885). Also: nearly all actives have a fitted effect of over 65% in size. The note with it: recombinant CYP3A4, Luciferin-PPXE luminescence, 60 min; series mostly up to 57.1 µM. In outline:
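Signal was normalized against complete inhibition by 57 uM ketoconazole. The reaction used 20nM CYP3A4 with 25uM Luciferin-PPXE, 10-min compound preincubation and a 60-min NADPH-supported step at RT.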

The mark [18] stands for this setting: measured here: cell count channel max response.
The mark [19] stands for this setting: measured here: lipid channel max response.

Sequence of Lysosomal acid glucosylceramidase (Homo sapiens) (P04062 whole entry, looked up): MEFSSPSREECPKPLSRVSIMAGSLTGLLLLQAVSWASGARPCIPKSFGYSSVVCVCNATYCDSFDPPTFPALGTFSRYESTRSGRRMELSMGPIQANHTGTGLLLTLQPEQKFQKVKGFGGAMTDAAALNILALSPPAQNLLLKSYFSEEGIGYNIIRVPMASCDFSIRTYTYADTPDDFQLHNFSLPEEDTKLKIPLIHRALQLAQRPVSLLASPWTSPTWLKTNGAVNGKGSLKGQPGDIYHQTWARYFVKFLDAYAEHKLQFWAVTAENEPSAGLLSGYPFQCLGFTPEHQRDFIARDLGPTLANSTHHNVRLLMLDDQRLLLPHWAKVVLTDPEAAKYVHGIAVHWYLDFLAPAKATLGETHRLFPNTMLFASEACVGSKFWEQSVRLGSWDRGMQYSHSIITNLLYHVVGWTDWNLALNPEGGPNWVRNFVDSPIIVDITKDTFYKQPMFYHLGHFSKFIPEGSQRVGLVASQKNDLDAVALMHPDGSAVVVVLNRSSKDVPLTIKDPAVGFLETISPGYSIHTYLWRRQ
Sequence of 3',5'-cyclic-AMP phosphodiesterase 4B (Homo sapiens) (Q07343 whole entry, looked up): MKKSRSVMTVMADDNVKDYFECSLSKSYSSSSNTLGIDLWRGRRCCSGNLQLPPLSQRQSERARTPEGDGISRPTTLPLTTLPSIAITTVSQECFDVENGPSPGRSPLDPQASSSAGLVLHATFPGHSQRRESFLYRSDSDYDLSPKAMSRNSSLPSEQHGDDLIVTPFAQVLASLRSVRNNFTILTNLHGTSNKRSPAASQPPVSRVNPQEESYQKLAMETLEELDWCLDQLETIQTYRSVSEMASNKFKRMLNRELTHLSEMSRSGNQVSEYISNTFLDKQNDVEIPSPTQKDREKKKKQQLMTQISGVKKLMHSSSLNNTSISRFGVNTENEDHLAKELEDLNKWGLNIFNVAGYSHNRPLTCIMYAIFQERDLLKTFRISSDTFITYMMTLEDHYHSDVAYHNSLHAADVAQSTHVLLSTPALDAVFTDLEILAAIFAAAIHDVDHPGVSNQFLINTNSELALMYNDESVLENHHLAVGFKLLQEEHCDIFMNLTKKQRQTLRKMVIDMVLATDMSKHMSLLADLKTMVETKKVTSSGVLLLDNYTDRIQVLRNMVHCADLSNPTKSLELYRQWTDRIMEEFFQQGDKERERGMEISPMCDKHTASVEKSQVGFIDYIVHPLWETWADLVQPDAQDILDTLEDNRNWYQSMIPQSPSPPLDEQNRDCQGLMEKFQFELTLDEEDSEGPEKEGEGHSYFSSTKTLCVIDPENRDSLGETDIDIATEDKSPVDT
Sequence of Ubiquitin carboxyl-terminal hydrolase 1 (Homo sapiens) (O94782 whole entry, looked up): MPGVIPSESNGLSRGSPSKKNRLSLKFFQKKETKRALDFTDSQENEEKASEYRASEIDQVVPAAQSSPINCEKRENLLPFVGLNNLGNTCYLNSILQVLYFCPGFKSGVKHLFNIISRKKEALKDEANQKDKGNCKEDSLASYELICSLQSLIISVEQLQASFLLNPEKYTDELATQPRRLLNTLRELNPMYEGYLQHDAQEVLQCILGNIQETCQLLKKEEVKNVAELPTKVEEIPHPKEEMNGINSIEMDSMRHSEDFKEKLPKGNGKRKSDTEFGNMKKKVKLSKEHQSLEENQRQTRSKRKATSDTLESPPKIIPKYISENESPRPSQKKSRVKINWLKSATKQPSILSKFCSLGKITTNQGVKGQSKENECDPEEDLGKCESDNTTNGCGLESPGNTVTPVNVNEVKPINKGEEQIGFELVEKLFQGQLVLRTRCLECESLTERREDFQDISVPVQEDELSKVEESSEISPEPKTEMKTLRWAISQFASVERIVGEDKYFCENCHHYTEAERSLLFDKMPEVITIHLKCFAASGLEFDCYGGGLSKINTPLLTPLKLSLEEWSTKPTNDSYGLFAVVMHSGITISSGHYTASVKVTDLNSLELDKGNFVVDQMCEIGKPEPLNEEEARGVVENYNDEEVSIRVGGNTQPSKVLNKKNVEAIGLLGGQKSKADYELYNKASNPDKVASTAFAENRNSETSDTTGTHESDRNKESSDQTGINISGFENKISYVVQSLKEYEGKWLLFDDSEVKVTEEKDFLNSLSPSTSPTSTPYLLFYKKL
Sequence of Dual specificity protein kinase CLK4 (Homo sapiens) (Q9HAZ1 whole entry, looked up): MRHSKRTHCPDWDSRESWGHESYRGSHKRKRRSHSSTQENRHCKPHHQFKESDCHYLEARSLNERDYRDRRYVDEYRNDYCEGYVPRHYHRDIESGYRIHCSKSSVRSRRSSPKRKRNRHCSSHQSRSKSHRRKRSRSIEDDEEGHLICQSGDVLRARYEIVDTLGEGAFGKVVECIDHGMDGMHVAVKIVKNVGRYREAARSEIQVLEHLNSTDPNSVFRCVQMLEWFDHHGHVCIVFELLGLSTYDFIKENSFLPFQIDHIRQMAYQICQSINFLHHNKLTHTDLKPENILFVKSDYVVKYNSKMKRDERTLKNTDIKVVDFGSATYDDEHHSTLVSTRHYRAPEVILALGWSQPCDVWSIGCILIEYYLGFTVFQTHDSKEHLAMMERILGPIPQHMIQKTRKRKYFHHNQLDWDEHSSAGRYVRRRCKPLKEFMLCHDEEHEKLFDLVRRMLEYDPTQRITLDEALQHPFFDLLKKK
Sequence of Cytochrome P450 3A4 (Homo sapiens) (P08684 whole entry, looked up): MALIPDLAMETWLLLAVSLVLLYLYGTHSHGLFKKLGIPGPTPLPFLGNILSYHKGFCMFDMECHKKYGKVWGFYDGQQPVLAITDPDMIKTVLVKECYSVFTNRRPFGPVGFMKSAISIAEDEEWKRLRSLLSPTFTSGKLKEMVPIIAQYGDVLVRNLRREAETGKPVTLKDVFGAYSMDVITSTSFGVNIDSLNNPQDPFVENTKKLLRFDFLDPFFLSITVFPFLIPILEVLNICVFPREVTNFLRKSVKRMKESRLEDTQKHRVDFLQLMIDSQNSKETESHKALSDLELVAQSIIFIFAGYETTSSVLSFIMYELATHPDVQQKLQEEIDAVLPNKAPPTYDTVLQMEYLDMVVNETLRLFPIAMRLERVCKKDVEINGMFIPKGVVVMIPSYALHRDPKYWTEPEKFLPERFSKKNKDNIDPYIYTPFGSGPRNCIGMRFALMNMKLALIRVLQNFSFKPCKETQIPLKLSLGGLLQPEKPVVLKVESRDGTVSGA
Sequence of Cytochrome P450 1A2 (Homo sapiens) (P05177 whole entry, looked up): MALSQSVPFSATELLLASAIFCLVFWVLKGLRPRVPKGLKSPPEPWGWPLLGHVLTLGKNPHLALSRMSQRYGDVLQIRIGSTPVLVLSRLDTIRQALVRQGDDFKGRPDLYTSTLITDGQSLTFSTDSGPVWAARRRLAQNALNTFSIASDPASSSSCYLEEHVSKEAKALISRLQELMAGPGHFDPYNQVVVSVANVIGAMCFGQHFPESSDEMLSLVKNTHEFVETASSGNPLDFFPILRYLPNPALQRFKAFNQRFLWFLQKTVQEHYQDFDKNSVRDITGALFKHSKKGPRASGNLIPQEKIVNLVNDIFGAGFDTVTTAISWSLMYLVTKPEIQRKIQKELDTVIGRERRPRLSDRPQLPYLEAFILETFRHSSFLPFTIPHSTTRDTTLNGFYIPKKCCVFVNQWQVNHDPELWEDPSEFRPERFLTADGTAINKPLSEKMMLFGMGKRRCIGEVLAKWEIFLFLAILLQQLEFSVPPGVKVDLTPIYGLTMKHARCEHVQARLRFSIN

Turning to `COc1ccc(-c2nc3cnc(Nc4ccccc4)nc3n(Cc3cccs3)c2=O)cc1`, the Potency in assay [1] is > 11.4 µM (inactive); in assay [4], > 9.22 µM (inactive); in assay [5], > 46 µM (inactive); in assay [8], 3.16 µM (active). Besides, the activity change, negative = inhibition in assay [2] was 19.7% (inactive); in [3] it was 23.4% (inactive); in [9], 0.81% (inactive). For the same compound, in assay [6], the compound was classed as inactive. In addition, the Potency entry in assay [7], in assay [10], in [11], in assay [12], in assay [13] and in [14] was “inactive” throughout. Besides, the max response in [9] (setting [18]) was 23.8%; in [9] (setting [19]), 23.5%.
For `CCNc1ncc2ncc(=O)n(Cc3cccs3)c2n1`, the Potency in assay [1] is > 11.4 µM (inactive); in [15], 2 µM (active); in assay [4], > 9.22 µM (inactive); in [5], > 46 µM (inactive); in [10], 3.16 µM (active); in assay [11], 5.62 µM (active). Further, the Potency in [12] was 5.01 µM (active). For the same compound, the activity change, negative = inhibition is -8.48% (inactive) in [3] and 5.21% (inactive) in [9]. The activity, negative = inhibition in assay [16] was -24.4% (inactive). Also, in assay [6], the compound was called inactive. The Potency entry in assay [7], in assay [17], in [13] and in assay [14] was “inactive” in each case. The activation in assay [8] was -28.8% (inactive). The max response in assay [9] (setting [18]) stood at 12.7%; in assay [9] (setting [19]), 16.4%.
Take `COCCn1c(=O)cnc2cnc(Nc3ccccc3)nc21`: the Potency is > 11.4 µM (inactive) in assay [1]; 1 µM (active) in [15]; > 9.22 µM (inactive) in assay [4]; > 46 µM (inactive) in assay [5]; 3.55 µM (active) in [10]; 3.16 µM (active) in assay [11]. In assay [12], the Potency is 2.82 µM (active). In addition, the compound was called inactive in assay [6]. Besides, the Potency entry in assay [7], in [13] and in assay [14] was “inactive” throughout. In addition, the activity change, negative = inhibition in assay [9] is -9% (inactive). Besides, the max response in assay [9] (setting [18]) is -2.6%; in assay [9] (setting [19]), -12.1%.
For `O=c1cnc2cncnc2n1Cc1ccc(F)cc1`, the Potency in assay [1] is > 11.4 µM (inactive); in assay [4], > 9.22 µM (inactive); in assay [5] it was > 46 µM (inactive). Moreover, the activity change, negative = inhibition in [2] was 8.77% (inactive); in assay [3] it was -27.6% (inactive); in assay [9], -2.55% (inactive). In addition, in [16], the activity, negative = inhibition was -8.63% (inactive). In addition, in assay [6], the compound was classed as inactive. In addition, the Potency result in assay [17], in [10], in assay [11], in [12], in assay [13] and in [14] was “inactive” each time. Also, the figures for the max response in assay [9] (setting [18]) and in [9] (setting [19]) were -3.3% and -6.15%, respectively.
Consider `COc1cccc(Cn2c(=O)c(C)nc3cnc(Nc4ccccc4)nc32)c1`, for which the Potency in assay [1] is > 11.4 µM (inactive); in [4], > 9.22 µM (inactive); in assay [5], > 46 µM (inactive). Besides, the activity change, negative = inhibition in assay [2] is -15.3% (inactive); in assay [9], 0.284% (inactive). For the same compound, the activity, negative = inhibition in [16] was -3.72% (inactive). Further, in assay [6], the compound was classed as inactive. Also, the Potency entry in [7], in assay [10], in assay [11], in assay [12], in assay [13] and in assay [14] was “inactive” throughout. The max response in [9] (setting [18]) stood at 11.6%; in assay [9] (setting [19]), 9.21%.
